Data from PubChem BioAssay (Tox21).
Unmarked numbers belong to inactive results. Where a call stands in place of a potency, no number is given. Activity calls are given as the source filed them. The call rests on the fitted dose curve.

Biological target: Acetylcholinesterase (Homo sapiens) (UniProt P22303)
Experiment: Acetylcholinesterase (AChE) small molecule antagonists: enzyme-based qHTS assay with human liver microsomes (AID 1347399); further: nearly all actives have a fitted effect of over 60% in size
Settings: Potency: qHTS inhibition; outcome: qHTS inhibition; series mostly up to 115 µM
Summary of the method: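 Recombinant human AChE (50 mU/mL in the enzyme mix) and human liver microsomes (0.25 mg/mL final) were preincubated with compound and NADPH (0.25 mg/mL final) for 30 min at 37 C. Acetylthiocholine/DTNB was then added; thiocholine was read colorimetrically after 10 min at room temperature.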

Acetylcholinesterase (Homo sapiens), sequence (P22303 whole entry, looked up): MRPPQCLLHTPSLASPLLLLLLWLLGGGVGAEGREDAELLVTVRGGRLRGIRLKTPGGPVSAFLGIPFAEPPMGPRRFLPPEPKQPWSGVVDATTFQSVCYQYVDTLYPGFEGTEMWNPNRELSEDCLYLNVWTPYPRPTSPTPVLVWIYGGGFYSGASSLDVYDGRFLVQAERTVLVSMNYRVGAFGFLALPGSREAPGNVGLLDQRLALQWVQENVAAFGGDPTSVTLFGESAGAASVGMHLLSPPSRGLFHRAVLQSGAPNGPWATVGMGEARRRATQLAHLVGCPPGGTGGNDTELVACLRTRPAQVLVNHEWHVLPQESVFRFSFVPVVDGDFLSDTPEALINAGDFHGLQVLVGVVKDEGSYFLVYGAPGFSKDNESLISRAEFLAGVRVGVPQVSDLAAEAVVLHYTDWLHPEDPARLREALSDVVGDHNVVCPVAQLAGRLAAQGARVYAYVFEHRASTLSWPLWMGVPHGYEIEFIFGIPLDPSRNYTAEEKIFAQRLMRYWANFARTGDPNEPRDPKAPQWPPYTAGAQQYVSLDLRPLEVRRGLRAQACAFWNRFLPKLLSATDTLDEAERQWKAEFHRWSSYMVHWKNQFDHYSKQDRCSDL

Structure (SMILES) | Potency | activity change, negative = inhibition
CC(=O)c1ccccc1[N+](=O)[O-] | inactive | 
Cc1ccc(C(C)(C)C)c(O)c1 | inactive | 
C=C(C)C(=O)OCCNC(C)(C)C | inactive | 
COc1cc(C=O)ccc1OC(=O)C(C)C | inactive | 
Oc1cccc(O)c1 | inactive | 
C[C@@H]1NC(=O)[C@@H](N)CNC(=O)[C@H](C2CCNC(N)=N2)NC(=O)/C(=C/NC(N)=O)NC(=O)[C@H](CNC(=O)C[C@@H](N)CCCN)NC1=O (stereo not given in full) |  | -1.43% [at 0.435 µM]
Cl[Si](Cl)(c1ccccc1)c1ccccc1 | inactive | 
CCCCC(CC)C(=O)OCCOCCOCCOCCOC(=O)C(CC)CCCC (stereo not given) | inactive | 
N[C@@H](Cc1cc(I)c(Oc2ccc(O)c(I)c2)c(I)c1)C(=O)O | inactive | 
CC1=C(O)C(=O)CO1 | inactive | 
OCCNCCO | inactive | 
C[C@@H](N)C(=O)O | inactive | 
O=C(O)c1cccc(Oc2ccccc2)c1 | inactive | 
C=C(C)C(=O)OCCCCCCCCCCCCCCCCCC |  | 0.563% [at 23.6 µM]
N#Cc1ccc(C(=O)O)cc1 | inactive | 
CCOCCO | inactive | 
OCCOCC#CCOCCO | inactive | 
C/C=C(/C(=C/C)c1ccc(O)cc1)c1ccc(O)cc1 | inactive | 
CCCCCCCC/C=C\CCCCCCCC(=O)O | inactive | 
COc1ccc(-c2cc(C(F)F)nn2-c2ccc(S(N)(=O)=O)cc2)cc1F | inactive | 

Structure (SMILES) | Potency | activity change, negative = inhibition
O=C(Oc1ccccc1)c1ccccc1O | inactive | 
O=Cc1cc2ccccc2o1 | inactive | 
COC(=O)c1ccccc1C | inactive | 
Cc1ccc(O)c2ncccc12 | inactive | 
C=C(CC)C(=O)c1ccc(OCC(=O)O)c(Cl)c1Cl | inactive | 
Nc1ccc(S(=O)(=O)O)cc1 | inactive | 
Cc1cccc2sc(N)nc12 | inactive | 
CC(C)OC(=O)c1ccccc1 | inactive | 
Nc1c(I)cc(I)c(C(=O)N(CCC(=O)O)c2ccccc2)c1I | inactive | 
CCCCOC(=O)COc1ccc(Cl)cc1Cl | inactive | 
CC(COCC(C)OC(=O)c1ccccc1)OC(=O)c1ccccc1 (stereo not given) | inactive | 
O=C(Nc1cccc(Cl)c1)OCC#CCCl | inactive | 
CCOc1ccc([N+](=O)[O-])cc1 | inactive | 
CCOC(=O)NNc1ccc(N(CC)CC(C)O)nn1 (stereo not given) | inactive | 
CCCCC/C(C=O)=C\c1ccccc1 | inactive | 
CCCCCCCC(=O)Oc1c(Br)cc(C#N)cc1Br | inactive | 
CC(C)(C)OC(=O)c1cccc(N)c1 | inactive | 
C=CC(O)CCCCC (stereo not given) | inactive | 
CCC(=O)OC/C=C/c1ccccc1 | inactive | 
CCCCCCCCCCCCS | inactive | 
